Results as given in PubChem BioAssay (NCATS).
Results filed as inconclusive are left out. Active and inactive are the calls of the source. Unless noted, calls follow the shape of the dose curve; as a rule, active = well fitted curve in the direction sought with a large enough effect; inconclusive = small, poorly fitted or top-dose-only effect, or another doubt; inactive = no such curve, though single readings can be large; an effect the other way counts as inactive or inconclusive.

What was measured:
[1] = target: Lysosomal acid glucosylceramidase (Homo sapiens) (UniProt P04062); assay: Glucocerebrosidase-p2 (AID 348; in the data active = potency below about 10 µM; also: potency is read from the fitted curve at half-maximal effect); conditions: purified GBA, blue fluorogenic substrate, 40 min
Sequence of Lysosomal acid glucosylceramidase (Homo sapiens) (P04062 whole entry, looked up): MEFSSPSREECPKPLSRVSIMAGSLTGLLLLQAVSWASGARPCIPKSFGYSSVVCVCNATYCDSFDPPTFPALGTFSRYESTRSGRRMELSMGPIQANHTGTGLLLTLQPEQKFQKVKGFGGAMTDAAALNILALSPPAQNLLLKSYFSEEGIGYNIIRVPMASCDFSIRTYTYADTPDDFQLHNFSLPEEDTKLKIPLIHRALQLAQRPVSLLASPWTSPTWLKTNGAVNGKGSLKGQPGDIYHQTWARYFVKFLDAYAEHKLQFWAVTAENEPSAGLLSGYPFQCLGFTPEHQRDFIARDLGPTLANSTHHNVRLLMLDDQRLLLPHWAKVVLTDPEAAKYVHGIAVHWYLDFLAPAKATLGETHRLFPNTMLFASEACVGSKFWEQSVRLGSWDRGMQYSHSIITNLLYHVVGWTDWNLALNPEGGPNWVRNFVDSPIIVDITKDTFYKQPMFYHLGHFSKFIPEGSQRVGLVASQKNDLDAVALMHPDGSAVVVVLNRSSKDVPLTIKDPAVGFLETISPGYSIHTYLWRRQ
Procedure, shortened: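 Compounds titrated from 0.6 nM upwards against 0.2 nM enzyme in pH 5.9 citric acid/KH2PO4, taurocholate, tween-20; blue fluorogenic substrate 80 uM, 40 min room temperature, stopped and read Ex 365/Em 440 for AC50.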

[2] = AP1 Signaling Pathway (AID 357; active = well fitted curve in either direction with a large enough effect, not every such curve was filed as active; also: % is scaled to controls: 0 for no effect and ±100 for the full control effect); conditions: ME-180 AP-1-bla reporter, EGF-induced, beta-lactamase ratio, 5 h; at 7.69 µM (top of the series) unless noted
Procedure, shortened: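 AP-1-bla ME-180 cells with beta-lactamase reporter under AP-1 response element, stimulated with EC50 EGF; compounds titrated, 5 hours at 37 degrees Celsius. CCF4 read at 460/530 nm ratio; positive and negative modulators judged by AC50.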

[3] = NFAT Signaling Pathway (AID 444; active = well fitted curve in either direction with a large enough effect, not every such curve was filed as active;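 also: carbachol stimulus at about its EC50 of 1 µM final; % is scaled to controls: 0 for no effect and ±100 for the full control effect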); conditions: Jurkat NFAT-bla M1, carbachol, beta-lactamase ratio, 5 h; at 7.69 µM (top of the series) unless noted
Procedure, shortened: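 Read-out: CCF4 FRET ratio (460 nm/530 nm) after 1 h RT dye loading, used for %activity and AC50 from titration series. Cells: Jurkat NFAT-β-lactamase/M1 line, treated with compound plus 1 uM carbachol for 5 h, 37 °C.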

[4] = Stat Signaling Pathway (AID 446; active = well fitted curve in either direction with a large enough effect, not every such curve was filed as active;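 also: ME-180 cervical cancer cells given 40 pM IL-6 alongside compound; SIE-controlled beta-lactamase reporter measured as 460/530 nm FRET emission ratio; % is scaled to controls: 0 for no effect and ±100 for the full control effect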); conditions: ME-180 SIE beta-lactamase reporter, IL-6 stimulated, 5 h; at 7.69 µM (top of the series) unless noted
Procedure, shortened: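 Screening format detects activators and inhibitors alike: ME-180 SIE-bla cells stimulated at 40 pM IL-6 for 5 hrs with compound, then dual-emission beta-lactamase read at 405 nm excitation.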

[5] = target: Glucocorticoid receptor (Homo sapiens) (UniProt P04150); assay: GR-GFP Redistribution (AID 450;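 active = compounds whose dose series gives a full or clear partial fitted curve of increased nuclear translocation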; also: potency is read from the fitted curve at half-maximal effect); conditions: U2OS GR-GFP nuclear translocation, laser cytometry, 2 h
Sequence of Glucocorticoid receptor (Homo sapiens) (P04150 whole entry, looked up, the tested form may be a part): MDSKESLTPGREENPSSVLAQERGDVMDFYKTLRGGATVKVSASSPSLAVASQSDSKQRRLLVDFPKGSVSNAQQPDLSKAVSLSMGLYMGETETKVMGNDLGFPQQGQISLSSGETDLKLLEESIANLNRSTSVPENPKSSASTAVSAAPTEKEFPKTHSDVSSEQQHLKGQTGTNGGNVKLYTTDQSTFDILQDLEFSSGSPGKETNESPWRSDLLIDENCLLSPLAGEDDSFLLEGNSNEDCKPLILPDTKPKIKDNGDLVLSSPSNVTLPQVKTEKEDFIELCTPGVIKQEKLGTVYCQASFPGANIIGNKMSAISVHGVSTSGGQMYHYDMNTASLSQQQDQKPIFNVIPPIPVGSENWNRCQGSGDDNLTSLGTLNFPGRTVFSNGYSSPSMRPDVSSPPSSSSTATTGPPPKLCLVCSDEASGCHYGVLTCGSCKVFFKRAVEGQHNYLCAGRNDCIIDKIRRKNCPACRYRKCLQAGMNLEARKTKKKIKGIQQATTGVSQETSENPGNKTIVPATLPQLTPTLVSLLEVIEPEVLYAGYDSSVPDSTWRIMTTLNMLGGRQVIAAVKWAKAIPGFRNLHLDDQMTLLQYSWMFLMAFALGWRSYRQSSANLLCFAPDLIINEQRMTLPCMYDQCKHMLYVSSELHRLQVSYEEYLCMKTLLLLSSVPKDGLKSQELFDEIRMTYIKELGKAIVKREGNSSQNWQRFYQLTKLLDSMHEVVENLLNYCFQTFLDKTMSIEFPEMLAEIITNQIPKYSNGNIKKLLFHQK

[6] = target: Glucocorticoid receptor (Homo sapiens) (UniProt P04150); assay: GR-EFC Redistribution (AID 451; calls by dose curve; also: potency is read from the fitted curve at half-maximal effect); conditions: CHO-K1 GR-EFC translocation, beta-gal luminescence, 2 h
Procedure, shortened: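 Translocation of GR-ED fusion to nuclear EA restores b-gal, read by luminescence after 1 h room-temperature detection. Engineered CHO-K1 biosensor cells, 1,000/well, exposed 2 h at 37 C to titrations up to 46 uM final.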

[7] = target: Mitogen-activated protein kinase 10 (Mus musculus) (UniProt Q61831); assay: JNK3 AlphaScreen Assay (AID 530; active = well fitted curve in either direction with a large enough effect, not every such curve was filed as active;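 also: kinase came from lysate of stimulated human HepG2 cells; signal reports phosphorylation of biotinylated GST-cJun 1-79 at Ser73 with 10 µM ATP; % is scaled to controls: 0 for no effect and ±100 for the full control effect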); conditions: JNK3 lysate, c-Jun phosphorylation; series mostly up to 57.1 µM
Procedure, shortened: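 Room-temperature AlphaScreen kinase assay; pre-activated HepG2 lysate as JNK3 source, biotin-GST-cJun(1-79) substrate, 10 uM ATP, compound 15 min preincubation.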

[8] = target: 3',5'-cyclic-AMP phosphodiesterase 4B (Homo sapiens) (UniProt Q07343); assay: qHTS Assay for Inhibitors of PDE-IV (AID 607; active = well fitted activation curve with a large enough effect in the main read-out, with a control signal flat, not every such curve was filed as active; also: % of control where 0% means no effect); conditions: HEK293 ACTOne CNG channel cells, membrane potential fluorescence; series mostly up to 22.9 µM
Sequence of 3',5'-cyclic-AMP phosphodiesterase 4B (Homo sapiens) (Q07343 whole entry, looked up): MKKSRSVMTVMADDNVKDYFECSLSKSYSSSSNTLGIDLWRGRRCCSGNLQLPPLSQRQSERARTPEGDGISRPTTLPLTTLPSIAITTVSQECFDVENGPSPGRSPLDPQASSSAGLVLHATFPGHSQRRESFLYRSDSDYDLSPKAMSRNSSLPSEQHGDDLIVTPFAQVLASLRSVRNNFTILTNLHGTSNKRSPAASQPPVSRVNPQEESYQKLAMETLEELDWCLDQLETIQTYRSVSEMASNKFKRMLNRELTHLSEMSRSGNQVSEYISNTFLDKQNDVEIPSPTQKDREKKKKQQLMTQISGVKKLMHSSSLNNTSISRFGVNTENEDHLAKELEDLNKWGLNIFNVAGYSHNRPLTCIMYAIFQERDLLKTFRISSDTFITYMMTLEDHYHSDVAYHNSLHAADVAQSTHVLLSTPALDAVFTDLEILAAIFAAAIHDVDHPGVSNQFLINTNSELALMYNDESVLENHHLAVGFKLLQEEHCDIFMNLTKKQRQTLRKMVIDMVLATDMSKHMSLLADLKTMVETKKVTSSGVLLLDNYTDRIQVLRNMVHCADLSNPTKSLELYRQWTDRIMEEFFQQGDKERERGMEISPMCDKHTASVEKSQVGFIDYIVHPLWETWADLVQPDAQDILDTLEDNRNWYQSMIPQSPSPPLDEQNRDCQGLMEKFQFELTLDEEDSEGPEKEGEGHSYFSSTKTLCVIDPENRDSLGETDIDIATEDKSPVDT
Procedure, shortened: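 The readout is membrane depolarisation from a cAMP-sensing CNG channel, detected with a potential dye at ex 535/em 590. Cells were HEK293-derived (endogenous PDE-IV) at 1000 cells/well, titrated up to 22.9 uM final.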

[9] = qHTS Assay for Lipid Storage Modulators (AID 1519; calls by dose curve); conditions: Drosophila S3 cells, BODIPY lipid droplet/cell ratio, laser cytometry, cells loaded with oleic acid; for activity change, negative = inhibition: at 57.5 µM (top of the series)
Procedure, shortened: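 Cells seeded at 5,000 per well were treated with compounds over a concentration series and loaded with oleic acid (400 uM, as added). Lipid droplet fluorescence (488 nm excitation, 500-530 nm channel) was read by laser-scanning cytometry and normalized to 20 uM Triacsin C.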

[10] = target: Dual specificity protein kinase CLK4 (Homo sapiens) (UniProt Q9HAZ1); assay: qHTS Assay for Inhibitors of CDC-like Kinase 4 (Kinase-Glo Assay) (AID 1770); conditions: recombinant Clk4, Kinase-Glo ATP depletion luminescence; series mostly up to 66.7 µM; also: % is scaled to controls: 0 for no effect and ±100 for the full control effect; nearly all actives have a fitted effect of over 65% in size
Sequence of Dual specificity protein kinase CLK4 (Homo sapiens) (Q9HAZ1 whole entry, looked up): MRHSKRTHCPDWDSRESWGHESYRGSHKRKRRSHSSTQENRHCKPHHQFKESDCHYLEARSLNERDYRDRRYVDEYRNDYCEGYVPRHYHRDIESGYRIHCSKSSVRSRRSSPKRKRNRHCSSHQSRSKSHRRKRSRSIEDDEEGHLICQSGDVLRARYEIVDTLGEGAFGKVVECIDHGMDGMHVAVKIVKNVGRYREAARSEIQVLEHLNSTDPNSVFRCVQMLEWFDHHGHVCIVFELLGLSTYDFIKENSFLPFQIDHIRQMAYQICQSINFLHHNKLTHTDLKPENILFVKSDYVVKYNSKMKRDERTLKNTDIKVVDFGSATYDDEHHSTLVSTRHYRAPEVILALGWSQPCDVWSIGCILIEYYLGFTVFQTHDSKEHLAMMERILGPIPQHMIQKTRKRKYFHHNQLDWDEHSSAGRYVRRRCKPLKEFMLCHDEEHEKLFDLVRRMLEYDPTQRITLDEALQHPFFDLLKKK
Procedure, shortened: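 Inhibition was judged from remaining ATP, measured by Ultra-Glo luciferase bioluminescence after Clk4 (25 nM) had acted on RS peptide at 1 uM ATP for 4.5 hours, room temperature.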

[11] = target: Dual specificity protein kinase CLK4 (Homo sapiens) (UniProt Q9HAZ1); assay: qHTS Assay for Inhibitors of CDC-like Kinase 4 (ADP-Glo Assay) (AID 1771); conditions: recombinant CLK4, ADP-Glo luminescence; series mostly up to 80 µM; also: % is scaled to controls: 0 for no effect and ±100 for the full control effect; nearly all actives have a fitted effect of over 70% in size
Procedure, shortened: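 Clk4 (25 nM) was incubated 1 hr at room temperature with 100 uM RS repeat peptide and 1 uM ATP in buffer with 2 mM MgCl2, 0.5 mM EGTA, 2.5 mM DTT. ADP formed was quantified by ADP-Glo luminescence.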

[12] = target: Dual specificity protein kinase CLK4 (Homo sapiens) (UniProt Q9HAZ1); assay: qHTS Assay for Inhibitors of CDC-like Kinase 4 (ADP-FP Assay) (AID 1795); conditions: Transcreener ADP fluorescence polarization; series mostly up to 50 µM;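 also: recombinant human CLK4 phosphorylating RS repeat peptide at 1 µM ATP; % is scaled to controls: 0 for no effect and ±100 for the full control effect; nearly all actives have a fitted effect of over 60% in size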
Procedure, shortened: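 Inhibition of ADP formation by 6.25 nM Clk4 is measured using 1 uM ATP and 100 uM RS repeat peptide over one hour. Produced ADP displaces a fluorescent tracer from antibody, lowering polarization.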

[13] = target: Ubiquitin carboxyl-terminal hydrolase 1 (Homo sapiens) (UniProt O94782); assay: Inhibitors of USP1/UAF1: Pilot qHTS (AID 504865); conditions: purified USP1/UAF1, Ub-rhodamine cleavage fluorescence; series mostly up to 54.9 µM; also: nearly all actives have a fitted effect of over 35% in size; also: potency is read from the fitted curve at half-maximal effect
Sequence of Ubiquitin carboxyl-terminal hydrolase 1 (Homo sapiens) (O94782 whole entry, looked up): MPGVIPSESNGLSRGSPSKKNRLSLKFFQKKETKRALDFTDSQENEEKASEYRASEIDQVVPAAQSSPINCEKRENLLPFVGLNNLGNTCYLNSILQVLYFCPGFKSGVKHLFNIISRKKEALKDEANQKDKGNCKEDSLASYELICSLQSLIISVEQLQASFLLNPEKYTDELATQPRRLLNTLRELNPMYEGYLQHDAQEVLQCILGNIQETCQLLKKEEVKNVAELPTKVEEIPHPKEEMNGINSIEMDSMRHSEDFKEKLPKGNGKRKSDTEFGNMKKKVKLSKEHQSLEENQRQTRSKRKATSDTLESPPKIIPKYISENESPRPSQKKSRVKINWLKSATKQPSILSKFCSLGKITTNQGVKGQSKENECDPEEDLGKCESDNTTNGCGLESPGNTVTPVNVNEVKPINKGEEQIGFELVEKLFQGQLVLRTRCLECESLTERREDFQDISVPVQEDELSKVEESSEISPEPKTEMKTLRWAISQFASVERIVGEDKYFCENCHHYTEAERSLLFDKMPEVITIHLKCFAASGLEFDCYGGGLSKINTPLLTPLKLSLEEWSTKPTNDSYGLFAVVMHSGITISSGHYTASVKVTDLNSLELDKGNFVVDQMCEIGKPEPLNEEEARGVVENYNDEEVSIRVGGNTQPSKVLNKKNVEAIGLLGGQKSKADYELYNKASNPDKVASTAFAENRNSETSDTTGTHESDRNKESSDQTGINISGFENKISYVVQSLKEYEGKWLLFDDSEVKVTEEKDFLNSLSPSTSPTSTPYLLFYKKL
Procedure, shortened: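 Kinetic fluorescence assay: 1nM USP1/UAF1, 15 min compound preincubation, then 150nM Ub-Rho; 480/540 nm.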

[14] = Primary qHTS for small molecule stabilizers of the endoplasmic reticulum resident proteome: Secreted ER Calcium Modulated Protein (SERCaMP) assay (AID 1508630); conditions: SH-SY5Y GLuc-SERCaMP (Gaussia luciferase released on ER calcium loss) secretion, thapsigargin, luminescence; series mostly up to 38.4 µM; also: % is scaled to controls: 0 for no effect and ±100 for the full control effect
Procedure, shortened: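 GLuc-SERCaMP-expressing SH-SY5Y cells, pretreated 16 h with compound, are challenged with thapsigargin to empty ER calcium stores; after 4 h, coelenterazine is added directly to the medium and luminescence is imaged.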

[15] = qHTS Assay for Identification of Small Molecule Agonists for Hypoxia Response Element Signaling Pathway (AID 914; active = well fitted activation curve with a large enough effect in the signal ratio, with a control signal flat, not every such curve was filed as active; the % refers to the signal ratio; also: % of control where 0% means no effect); conditions: ME-180 (cervical carcinoma) HRE-bla reporter, beta-lactamase ratio, CoCl2, 17 h; activation: stronger effect = higher value
Procedure, shortened: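 Read-out: CCF4 FRET ratio of 460nm to 530nm emission (excitation 405nm) after 2.5 hours at room temperature, taken from HRE-bla ME-180 cells that had been exposed to compound and EC50 CoCl2 for 17 hours.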

[16] = measured here: cell count channel max response
[17] = measured here: lipid channel max response

SMILES | Potency [1] | activity change, negative = inhibition [2] | activity change, negative = inhibition [3] | activity, negative = inhibition [4] | Potency [5] | Potency [6] | outcome [7] | Potency [8] | activity change, negative = inhibition [9] | max response [9, 16] | max response [9, 17] | Potency [10] | Potency [11] | Potency [12] | Potency [13] | Potency [14] | activation [15]
O=c1c(-c2ccc(F)cc2)nc2cnc(Oc3ccccc3)nc2n1Cc1cccs1 | > 11.4 µM (inactive) | -11.6% (inactive) | 2.8% (inactive) | 1.3% (inactive) | > 9.22 µM (inactive) | > 46 µM (inactive) | inactive | inactive | -20.3% (inactive) | -6.12% | -29.7% | inactive | inactive | inactive | 3.16 µM (active) | inactive | –
O=c1c(-c2cc(F)cc(F)c2)nc2cnc(N3CCOCC3)nc2n1Cc1cccs1 | > 11.4 µM (inactive) | 6.66% (inactive) | 22.7% (inactive) | 6.69% (inactive) | > 9.22 µM (inactive) | > 46 µM (inactive) | inactive | inactive | 3.39% (inactive) | 18.1% | 23.4% | inactive | inactive | inactive | inactive | inactive | –
Cc1nc2cnc(Nc3ccccc3)nc2n(Cc2ccc(F)cc2)c1=O | > 11.4 µM (inactive) | -12.8% (inactive) | -23.6% (inactive) | 2.69% (inactive) | > 9.22 µM (inactive) | > 46 µM (inactive) | inactive | inactive | 1.06% (inactive) | 7.11% | 6.57% | inactive | inactive | inactive | inactive | inactive | –
COCCn1c(=O)cnc2cnc(N3CCN(C)CC3)nc21 | > 11.4 µM (inactive) | -13.3% (inactive) | -29.3% (inactive) | -12.7% (inactive) | > 9.22 µM (inactive) | > 46 µM (inactive) | inactive | inactive | 0.388% (inactive) | 4.53% | 3.72% | inactive | inactive | inactive | inactive | inactive | –
COCCn1c(=O)c(-c2cccc(C#N)c2)nc2cnc(OC)nc21 | > 11.4 µM (inactive) | -22.4% (inactive) | 4.96% (inactive) | -9.77% (inactive) | > 9.22 µM (inactive) | > 46 µM (inactive) | inactive | inactive | 4.12% (inactive) | 19.6% | 22% | inactive | inactive | inactive | – | inactive | -7.08% (inactive)
CN(C)c1ncc2nc(-c3cc(F)cc(F)c3)c(=O)n(C3CC3)c2n1 | > 11.4 µM (inactive) | 5.31% (inactive) | -6.61% (inactive) | 10.2% (inactive) | > 9.22 µM (inactive) | > 46 µM (inactive) | inactive | inactive | 6.95% (inactive) | 8.84% | 14.6% | inactive | inactive | inactive | inactive | inactive | –
